Assay outcomes as filed in PubChem.
M1 agonist: M1 muscarinic receptor agonism | CHO-M1 cells, Fluo-4 calcium fluorescence, agonist mode; active compounds read high | B-score at 10 µM | hit rate 3% among 64,000 | AID 626;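 active = fluorescence rise, raw or as B-score row- and column-corrected plate score, outside the 99.7% band of its plate's samples, either direction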
Fluor 339 460: intrinsic fluorescence of library compounds, ex339/em460 – biochemical, MLSMR library, data from DPM-DC assay, artefact control, profiling panel; compound autofluorescence, ex339/em460 nm, NADH buffer; active compounds read high; 1 = no-compound wells, NADH background; fluorescence fold increase at 10 µM; hit rate 5.5% among 65,000;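 active = at 10 µM, mean starting fluorescence two-fold or more over control wells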;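 note: signal is the first read of a kinetic run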
M1 antag: blocks the rat M1 muscarinic receptor response to acetylcholine; AID 628; hit rate 3.4% among 64,000; P08482; B-score at 10 µM; CHO-M1 cells, Fluo-4 calcium, ACh EC80 antagonist mode; active compounds read low;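 active = calcium fluorescence response, raw or row-and-column corrected B-score, differing from the plate sample mean either way at a set confidence level, mostly lower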
Target sequence (P08482 whole entry, looked up): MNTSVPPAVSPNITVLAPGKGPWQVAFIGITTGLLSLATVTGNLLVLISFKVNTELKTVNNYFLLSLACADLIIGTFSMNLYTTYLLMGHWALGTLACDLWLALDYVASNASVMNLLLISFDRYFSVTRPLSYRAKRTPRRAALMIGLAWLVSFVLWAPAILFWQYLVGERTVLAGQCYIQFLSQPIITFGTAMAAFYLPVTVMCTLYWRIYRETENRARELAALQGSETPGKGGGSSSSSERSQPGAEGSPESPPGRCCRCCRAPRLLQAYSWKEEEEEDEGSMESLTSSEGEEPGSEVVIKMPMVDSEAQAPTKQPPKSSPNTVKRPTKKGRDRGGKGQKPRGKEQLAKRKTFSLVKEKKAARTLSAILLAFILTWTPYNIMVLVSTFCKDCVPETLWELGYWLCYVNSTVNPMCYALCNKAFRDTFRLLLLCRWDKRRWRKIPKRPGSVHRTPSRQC
Abs 340nm: absorbance at 340 nm. 65,000 tested, under 10 active. fold change at 10 µM. compound absorbance at 340 nm, fold over control;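 active = at 10 µM dose, initial 340 nm absorbance at least 2 fold that of control wells; inactive = change under 2 fold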;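 note: initial absorbance extrapolated from kinetic A340 decline of NADH oxidation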
BAP1 inh: inhibitors of human BAP1 deubiquitinase; hit rate 0.48% among 72,000; calls only at 20 µM; recombinant BAP1, Ub-AMC hydrolysis fluorescence kinetic; active compounds read low;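 active = activity remaining at or below 50% of control, provided the compound also passes the data quality filters; inactive = the rest, including low values that fail the filters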;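 note: 100% = DMSO wells rate and 0% = substrate alone blank rate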
WNV protease inh: WNV NS2B-NS3 proteinase inhibition | WNV NS2B-NS3 protease, fluorogenic substrate Ex360/Em465; active compounds read low | z-score (concentration not given with the values) | AID 577 | P06935 | hit rate 0.18% among 65,000; in the data active = z-score below about -3
* hit, by the source's call; i = inactive; x = no result shown; + = active, no number. Compounds with a hit are over-represented: about 9.7% of the library has one in this group of screens.

SMILES	M1 agonist	Fluor 339 460	M1 antag	Abs 340nm	BAP1 inh	WNV protease inh
COc1ccccc1NC(=O)c1oc2ccccc2c1NC(=O)c1ccco1	0.15	5*	0.73	1	x	0.82
CC1=C(/C=C/C(C)=C/C=C/C(C)=C/C(=O)Nc2ccc(O)cc2)C(C)(C)CCC1	x	x	x	x	+	x
Cc1ccc(-c2c3c(=O)n(C)c(=O)n(C)c3c3c(C)cc(C)nn23)cc1	9.5*	1.1	-13*	1.1	i	0.72
O=C(NCc1cccs1)c1cc2c(s1)-c1ccccc1OC2	0.84	2.4*	0.28	1	i	0.53
COc1ccc(OC)c(NC2c3ncccc3C(=O)N2Cc2ccco2)c1 (stereo not given)	-0.64	1.1	-0.13	1.1	i	0.26
CN(C(=O)c1cccnc1)c1nnc(-c2cnccn2)s1	-0.6	1.1	0.38	1.1	i	-0.12
CCCCc1nnc2n1N=C(c1ccc(Br)cc1)CS2	x	x	x	x	i	x
Cc1nnc2sc(-c3ccc(NC(=O)c4ccc(-c5ccc(Cl)cc5Cl)o4)cc3)nn12	0.53	3.9*	-0.13	1.1	i	-1.5
CN1CCN(Cc2c(O)c(Cl)cc3c(-c4ccccc4)cc(=O)oc23)CC1	-0.66	1.6	-0.48	1.1	i	-0.5
COC(=O)c1cn(CC(=O)N2CCCCCC2)c2ccccc12	-0.61	1.1	-0.018	1	i	0.31
CC(C)CNC(=O)c1cc(-c2ccco2)on1	0.48	1.1	-0.41	1	i	-1.3
COc1cccc(-c2nnc(SCC(=O)Nc3ccc4c(c3)OCCO4)n2Cc2ccco2)c1	5.8*	1.1	-0.12	1	i	-0.31
c1ccc(C(c2nnnn2C2CCCCC2)N2CCc3ccccc3C2)nc1 (stereo not given)	-0.45	4*	-0.92	1	i	0.82
CCOC(=O)c1c(NC(=O)C(C(C)C)N2C(=O)c3ccccc3C2=O)sc2c1CCC2 (stereo not given)	x	x	x	x	i	x
COc1ccc(C=Cc2ccc([N+](=O)[O-])cc2)cc1	x	x	x	x	i	x
C=CCN1C(=O)C(C(c2ccc(Cl)cc2)C2C(=O)NC(=S)N(CC=C)C2=O)C(=O)NC1=S (stereo not given)	x	x	x	x	i	x
CC1CCc2c(sc(N)c2C(=O)Nc2cccc(Cl)c2)C1 (stereo not given)	x	x	x	x	i	x
Cc1nn(-c2ccccn2)c2nc(-c3cccs3)cc(C(=O)N3CCOCC3)c12	-0.43	2.1*	-0.38	1.2	x	0.32
CCc1ccc(C(=O)Nc2ccc(Cl)cn2)cc1	x	x	x	x	i	x
CCCn1c(CCC(=O)O)ccc1-c1ccc(F)cc1	-0.37	2*	0.42	1.1	i	-0.42
COc1cc2[nH]c(=O)n3nc(-c4ccccc4)nc3c2cc1OC	-0.55	2.1*	-1.3	1.1	i	0.36
COc1cc(S(=O)(=O)N2CCN3CCCC3C2)ccc1-n1cnnn1 (stereo not given)	0.018	1.1	2.3	1.1	i	0.49
CC(=O)Nc1nc(CC(C)C)cc(-c2ccco2)c1C#N	0.22	2.3*	0.29	1.1	i	-0.03
CCOC(=O)N1CCC(NC(=O)c2cc3c(-c4ccccc4F)nn(C)c3s2)CC1	0.18	2*	0.59	1.1	i	-0.55
O=C(Nc1ccc(O)c(-c2nc3ccccc3o2)c1)c1ccccc1Cl	x	x	x	x	i	x
SMILES	M1 agonist	Fluor 339 460	M1 antag	Abs 340nm	BAP1 inh	WNV protease inh
Cn1c(=O)c2nc(-c3ccc(Cl)cc3Cl)oc2c2ccccc21	-0.82	2*	0.028	1.1	i	-0.81
COc1ccc(CCNC(=O)c2c(O)c3cccc4c3n(c2=O)CC4)cc1	-0.019	1.4	-0.14	1.1	x	-4.7*
COC(=O)c1cc2c(ccn2-c2ccc(F)cc2)n1CC(=O)N1CCN(C(=O)c2ccco2)CC1	0.59	3.5*	0.91	1.1	i	-0.29
Cc1ccc(C2CC(C(F)(F)F)n3nc(C(=O)NCC(C)C)c(Cl)c3N2)cc1 (stereo not given)	x	x	x	x	i	x
COc1ccc2c(c1)OCC1=C2CCC2(C)C(=O)CC=C12 (stereo not given)	1.6	3.6*	0.11	1.1	x	-0.77
COc1ccc(CNC(=O)C2CC(=O)N(c3ccc(Cl)cc3)C2)cc1 (stereo not given)	x	x	x	x	i	x
